Laboratory results from PubChem BioAssay.
The source made the active and inactive calls. Unless noted, the rule behind the calls is not given here.

Experiments:
[1] = resazurin metabolic signal in HepG2 cells – cell-based, resazurin fluorescence, 24 h, PK04 Diversity Set, profiling panel (AID 1172); conditions: HepG2 viability, higher = more signal; note: test concentration not given here
[2] = budding yeast growth changes without added modifier – OD600, strain BY4716, 24 h, basal condition, primary screen (AID 1173); conditions: S. cerevisiae BY4716 growth, OD600, 24 h; higher = more signal, called active from +8 up or from −8 down
[3] = viability profiling in MM1S myeloma cells – cell-based, resazurin fluorescence, basal, 24 h, PK04 Diversity Set, profiling panel (AID 1174); conditions: higher = more signal, called active from +8 up or from −8 down;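 note: MM1S multiple myeloma cell line; test concentration not given here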
[4] = biological target: Dihydroorotate dehydrogenase (quinone), mitochondrial (Plasmodium falciparum (isolate 3D7)) (UniProt Q08210); experiment: inhibition of P. falciparum DHODH – biochemical, C-terminal His tag, absorbance 600 nm, primary screen (AID 1175); conditions: PfDHODH enzyme, DCIP absorbance 600 nm; higher = more signal, called active from +8 up or from −8 down;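 note: recombinant parasite enzyme with a five histidine tag at its C terminus; test concentration not given here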
[5] = inhibition of PAO1 biofilm formation – strain PAO1, LB-PBS medium, absorbance 600 nm, primary screen (AID 1176); note: test concentration not given here; conditions: P. aeruginosa PAO1 growth/biofilm, A600, 12 h; higher = more signal
[6] = growth modulation of vineyard yeast isolate – strain RM11-1a, OD600, basal, 24 h, primary screen (AID 1177);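 note: cultures grown under basal conditions with no added stressor; test concentration not given here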; conditions: S. cerevisiae RM11-1a growth, OD600, 24 h; higher = more signal, called active from +8 up or from −8 down
[7] = growth of efflux-deficient E. coli DRC39 – strain DRC39, OD650, 24 h, E. coli filamentation inducers, primary screen (AID 1178);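 note: growth measured as culture turbidity by optical density at 650 nm; test concentration not given here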; conditions: E. coli DRC39 acrAB, higher = more signal, called active from +8 up or from −8 down
[8] = growth of efflux-deficient E. coli DRC39 – strain DRC39, OD650, 48 h, E. coli filamentation inducers, primary screen (AID 1179);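 note: screen aims at cell division blockers that make cells filament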; conditions: E. coli DRC39 delta-acrAB growth, higher = more signal, called active from +8 up or from −8 down
[9] = viability profiling in RPMI8226 myeloma cells – cell-based, resazurin fluorescence, basal, 24 h, PK04 Diversity Set, profiling panel (AID 1180); conditions: higher = more signal;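 note: RPMI8826 multiple myeloma cell line at 5000 cells per well; test concentration not given here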
[10] = biological target: E3 ubiquitin-protein ligase XIAP (Homo sapiens) (UniProt P98170); experiment: small molecules binding XIAP protein – biophysical, small-molecule microarray, fluorescence 635 nm, primary screen (AID 1181); conditions: higher = more signal;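 note: score merges 667 nm emission and signal to noise over triplicate slides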
Sequence of E3 ubiquitin-protein ligase XIAP (Homo sapiens) (P98170 whole entry, looked up): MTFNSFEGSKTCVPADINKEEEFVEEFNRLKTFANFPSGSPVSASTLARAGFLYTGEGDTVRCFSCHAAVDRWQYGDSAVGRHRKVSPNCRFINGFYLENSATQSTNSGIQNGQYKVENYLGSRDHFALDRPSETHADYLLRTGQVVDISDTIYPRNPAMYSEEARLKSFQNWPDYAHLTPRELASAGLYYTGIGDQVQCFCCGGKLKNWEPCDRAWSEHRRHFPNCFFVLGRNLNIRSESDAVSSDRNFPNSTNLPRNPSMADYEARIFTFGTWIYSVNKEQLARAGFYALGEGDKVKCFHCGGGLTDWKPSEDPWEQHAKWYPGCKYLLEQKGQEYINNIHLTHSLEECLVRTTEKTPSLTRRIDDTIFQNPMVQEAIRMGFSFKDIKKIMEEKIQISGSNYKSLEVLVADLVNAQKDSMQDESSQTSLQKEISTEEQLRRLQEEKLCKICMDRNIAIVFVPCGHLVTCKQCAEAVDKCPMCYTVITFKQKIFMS

Sequence of Dihydroorotate dehydrogenase (quinone), mitochondrial (Plasmodium falciparum (isolate 3D7)) (Q08210 whole entry, looked up): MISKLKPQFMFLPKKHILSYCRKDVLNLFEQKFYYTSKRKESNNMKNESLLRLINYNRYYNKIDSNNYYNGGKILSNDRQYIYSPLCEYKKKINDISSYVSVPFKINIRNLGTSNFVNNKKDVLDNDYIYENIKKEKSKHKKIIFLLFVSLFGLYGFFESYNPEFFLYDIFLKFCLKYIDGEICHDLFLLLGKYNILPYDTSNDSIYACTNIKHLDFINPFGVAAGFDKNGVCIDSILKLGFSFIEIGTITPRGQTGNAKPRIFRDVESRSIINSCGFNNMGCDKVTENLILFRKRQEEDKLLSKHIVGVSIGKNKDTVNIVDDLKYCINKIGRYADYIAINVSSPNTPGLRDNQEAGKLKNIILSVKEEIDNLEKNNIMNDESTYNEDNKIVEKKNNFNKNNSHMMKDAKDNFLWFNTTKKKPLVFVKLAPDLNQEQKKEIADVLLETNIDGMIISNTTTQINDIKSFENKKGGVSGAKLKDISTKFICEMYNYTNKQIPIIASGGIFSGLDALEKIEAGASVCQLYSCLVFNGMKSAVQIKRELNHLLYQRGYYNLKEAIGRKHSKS

Row | Structure (SMILES) | z-score [1] | z-score [2] | z-score [3] | composite z-score [4] | z-score [5] | z-score [6] | z-score [7] | z-score [8] | z-score [9] | composite z-score [10]
1 | O=C1[C@H]2[C@H]3[C@H](O)[C@H](O)CC(=NOC[C@@H](O)COCc4ccco4)[C@@H]3CC[C@H]2C(=O)N1Cc1ccccc1 | 0.379 | -1.64 (inactive) | -0.737 (inactive) | -0.137 (inactive) | -1.01 (inactive) | -0.426 (inactive) | 0.17 (inactive) | 0.616 (inactive) | 0.569 | -0.194
2 | C[C@@H]1CC[C@H]2C(=O)OC(CN3C(=O)c4ccccc4C3=O)CN2[C@H]1c1ccc(Br)cc1 (stereo not given in full) | 0.462 | -0.501 (inactive) | 0.668 (inactive) | 0.639 (inactive) | -0.27 (inactive) | 0.183 (inactive) | 0.786 (inactive) | 0.467 (inactive) | 0.685 | -0.0438
3 | CCOC(=O)[C@H](CC(C)C)NC(=O)CCC1CC(OC(=O)NCc2ccc3c(c2)OCO3)CC2(CCCC(COC(=O)NCc3ccccc3)O2)O1 (stereo not given in full) | 1.32 | 0.918 (inactive) | 0.624 (inactive) | -0.047 (inactive) | -0.282 (inactive) | 1.26 (inactive) | 0.533 (inactive) | -0.0559 (inactive) | 0.836 | 0.0727
4 | CC(C)CON=C1C[C@@H](O)[C@@H](O)[C@@H]2[C@@H]3C(=O)N(Cc4ccc5c(c4)OCO5)C(=O)[C@@H]3CC[C@@H]12 | 0.344 | 0.793 (inactive) | 0.61 (inactive) | 0.0312 (inactive) | -0.249 (inactive) | 0.64 (inactive) | 0.146 (inactive) | -0.563 (inactive) | -0.0253 | -0.102
5 | O=C1C=C[C@@H](O)[C@@H]2[C@@H]3C(=O)N(C4CCCCC4)C(=O)[C@@H]3CC[C@@H]12 | -0.295 | -1.28 (inactive) | -1.45 (inactive) | -0.168 (inactive) | -0.601 (inactive) | 0.246 (inactive) | -0.292 (inactive) | -0.191 (inactive) | -1.31 | -0.269
6 | COC(=O)[C@H](C)NC(=O)CCC1CC(OC(=O)NCCc2ccc(F)cc2)CC2(CCCC(COC(=O)NCCOc3ccccc3)O2)O1 (stereo not given in full) | 0.0903 | 0.338 (inactive) | 0.177 (inactive) | -0.361 (inactive) | -0.0326 (inactive) | 0.127 (inactive) | 0.289 (inactive) | -0.451 (inactive) | -0.0199 | -0.114
7 | CC(CCC(=O)OC[C@H]1O[C@H](C#Cc2ccccc2)C=C[C@@H]1Oc1ccc(C)cc1)=NO[C@H](C)c1cn([C@@H]2COC[C@H]2O)nn1 | -0.458 | -0.174 (inactive) | -1.7 (inactive) | -2.12 (inactive) | 1.12 (inactive) | -2.02 (inactive) | -0.698 (inactive) | -0.651 (inactive) | -0.474 | -0.0793
8 | CCOC(=O)[C@H](CC(C)C)NC(=O)CCC1CC(OC(=O)NCCc2ccc(F)cc2)CC2(CCCC(COC(=O)NCc3cccc4ccccc34)O2)O1 (stereo not given in full) | 0.682 | -1.9 (inactive) | 1.28 (inactive) | 0.0103 (inactive) | 0.168 (inactive) | -0.186 (inactive) | 0.424 (inactive) | -0.435 (inactive) | 1.3 | -0.0939
9 | CC(CCC(=O)OC[C@H]1O[C@H](C#Cc2ccccc2)C=C[C@@H]1Oc1ccc(C)cc1)=NOC(C)CN1CCCc2nc(C)c(C)cc21 (stereo not given in full) | -0.374 | -0.525 (inactive) | -0.541 (inactive) | 0.589 (inactive) | 0.335 (inactive) | 0.797 (inactive) | 0.879 (inactive) | -0.41 (inactive) | -0.0206 | 0.257
10 | C[C@]12CCC3c4ccc(OCC5CO5)cc4CCC3C1CC[C@@H]2O (stereo not given in full) | 0.689 | -3.59 (inactive) | 0.383 (inactive) | -0.187 (inactive) | 0.52 (inactive) | 1.27 (inactive) | -0.424 (inactive) | -0.431 (inactive) | 1.68 | -0.148
11 | CCCNC(=O)OC[C@H]1O[C@H](CCON=C2c3cc(OC)ccc3O[C@H](c3cccc(OC)c3)[C@H]2O)C=C[C@@H]1Oc1ccc(OC)cc1 | -0.286 | 0.668 (inactive) | -0.801 (inactive) | 0.159 (inactive) | 0.724 (inactive) | 0.391 (inactive) | 0.885 (inactive) | -0.034 (inactive) | -0.384 | 0.02
12 | CN1CCc2nc(-c3ccccc3)c(-c3ccccc3)cc2C1 | 0.713 | 0.0367 (inactive) | 0.476 (inactive) | -0.191 (inactive) | -0.364 (inactive) | 0.298 (inactive) | 0.38 (inactive) | 0.105 (inactive) | 0.639 | 0.0024
13 | COc1ccc(OC[C@H]2CN3[C@@H](CC[C@@H](C)[C@@H]3c3ccc(Br)cc3)C(=O)O2)cc1 | -0.699 | -1.63 (inactive) | 0.649 (inactive) | 0.217 (inactive) | -1.52 (inactive) | -0.13 (inactive) | -1.87 (inactive) | -1.35 (inactive) | -0.134 | -0.129
14 | CCOC(=O)[C@H](Cc1ccccc1)NC(=O)CCC1CC(OC(=O)NCc2cccc3ccccc23)CC2(CCCC(COC(=O)NCC3CCCCC3)O2)O1 (stereo not given in full) | 1.21 | -0.424 (inactive) | 1.43 (inactive) | -0.105 (inactive) | 0.143 (inactive) | -0.104 (inactive) | -0.475 (inactive) | 0.481 (inactive) | 0.0833 | 0.0424
15 | C=CCOCC1CN2[C@@H](CC[C@@H](C)[C@@H]2c2ccc(Br)cc2)C(=O)O1 (stereo not given in full) | 0.685 | -0.139 (inactive) | 0.824 (inactive) | -0.959 (inactive) | 0.013 (inactive) | 1.14 (inactive) | 0.622 (inactive) | -0.0542 (inactive) | 1.49 | -0.184
16 | COC(=O)[C@@H]1CC[C@H](C)[C@@H](c2ccc(C)cc2)N1C(=O)c1ccc(C=NOC[C@@H](O)[C@H]2O[C@@H]3OC(C)(C)O[C@@H]3[C@H]2O)cc1 | -0.187 | -0.318 (inactive) | -1.05 (inactive) | -0.354 (inactive) | 0.642 (inactive) | -0.168 (inactive) | 0.507 (inactive) | 0.577 (inactive) | -0.772 | -0.173
17 | C[C@@H](c1ccccc1)N1C(=O)[C@H]2[C@H]3[C@H](O)[C@H](O)CC(=NOCc4ccccc4)[C@@H]3CC[C@H]2C1=O | -0.511 | -0.123 (inactive) | -0.457 (inactive) | 0.805 (inactive) | -0.0819 (inactive) | -0.183 (inactive) | -0.241 (inactive) | -0.0934 (inactive) | -0.181 | -0.185
18 | CCOC(=O)[C@H](CC(C)C)NC(=O)CCC1CC(OC(=O)NCCc2ccc(F)cc2)CC2(CCCC(COC(=O)NCCOC)O2)O1 (stereo not given in full) | 0.0369 | 1.02 (inactive) | 0.581 (inactive) | 0.753 (inactive) | 0.283 (inactive) | 0.963 (inactive) | 0.0415 (inactive) | -0.489 (inactive) | 0.464 | -0.18
19 | CCOC(=O)CCN1C(=O)[C@H]2[C@H]3[C@H](O)[C@H](O)CC(=NOCC=C(C)CCC=C(C)C)[C@H]3CC[C@H]2C1=O | -0.51 | 0.398 (inactive) | -0.524 (inactive) | -0.0222 (inactive) | 0.128 (inactive) | 0.0725 (inactive) | 0.614 (inactive) | 0.846 (inactive) | -0.764 | 0.0223
20 | C#CCCCON=C1[C@H]2CCn3c(=O)n([C@@H](CC)c4ccccc4)c(=O)n3[C@H]2[C@H](O)[C@@H]2O[C@H]12 | -0.14 | -0.971 (inactive) | -0.813 (inactive) | 0.147 (inactive) | -0.531 (inactive) | -0.771 (inactive) | -0.529 (inactive) | -0.567 (inactive) | -0.751 | -0.181
21 | CO[C@@H](C(C)C)[C@@H](C)C1OC(=O)CC1O (stereo not given in full) | -0.544 | -0.139 (inactive) | -0.766 (inactive) | -0.531 (inactive) | -0.139 (inactive) | -0.622 (inactive) | 0.284 (inactive) | 0.468 (inactive) | -1.17 | -0.0391
22 | O=C(NN=C1C[C@@H](O)[C@@H](O)[C@@H]2[C@@H]3C(=O)N(Cc4ccc5c(c4)OCO5)C(=O)[C@@H]3CC[C@@H]12)OCc1ccccc1 | 0.0352 | -1.59 (inactive) | 0.987 (inactive) | -2.65 (inactive) | -0.683 (inactive) | -1.09 (inactive) | 0.747 (inactive) | -0.715 (inactive) | -0.32 | -0.152
23 | C#CCCCON=C1C[C@@H](O)[C@@H](O)[C@@H]2[C@@H]3C(=O)N(C[C@@H]4CCCO4)C(=O)[C@@H]3CC[C@@H]12 | 0.475 | 0.43 (inactive) | 0.0893 (inactive) | -0.85 (inactive) | 0.14 (inactive) | -0.399 (inactive) | 0.534 (inactive) | 0.802 (inactive) | 0.199 | -0.0303
24 | CC(C)(C)N1C(=O)[C@H]2[C@H]3[C@H](O)[C@H](O)CC(=NNC(=O)OCc4ccccc4)[C@H]3CC[C@H]2C1=O | -0.558 | -4.15 (inactive) | 0.0137 (inactive) | -2.25 (inactive) | 0.118 (inactive) | -0.589 (inactive) | 0.352 (inactive) | -0.645 (inactive) | -0.198 | 0.0282
25 | CCOC(=O)CCN1C(=O)[C@H]2[C@H]3[C@H](O)[C@H](O)CC(=NOCC=C(C)CCC=C(C)C)[C@@H]3CC[C@H]2C1=O | 0.046 | 0.448 (inactive) | -0.836 (inactive) | 0.69 (inactive) | 0.176 (inactive) | -0.839 (inactive) | -1.15 (inactive) | -0.209 (inactive) | -0.871 | 0.175
26 | C#CCCCON=C1C[C@@H](O)[C@@H](O)[C@@H]2[C@@H]3C(=O)N([C@@H](C)c4ccccc4)C(=O)[C@@H]3CC[C@@H]12 | -0.121 | 0.858 (inactive) | -0.521 (inactive) | 0.579 (inactive) | 0.237 (inactive) | 0.604 (inactive) | -0.612 (inactive) | -0.245 (inactive) | -0.245 | -0.124
